In ChEMBL document CHEMBL1157539, “Thousands of chemical starting points for antimalarial lead identification” (Nature, 2010):

These compounds were tested on Plasmodium falciparum (assay: GSK_TCMDC: Inhibition of Plasmodium falciparum 3D7 in whole red blood cells, using parasite LDH activity as an index of growth. Test compounds present at 2uM).
Assay type: functional

SMILES	Inhibition
COc1cc(Nc2nccc(N3CCC(NC(=O)C(C)c4ccc(Cl)cc4)C3)n2)cc(OC)c1OC (stereo not given)	97%
Cc1cccc(Nc2c(-c3cc(Br)ccc3O)nc3ncccn23)c1	100%
O=C(Nc1cccc(N2CCC(NCCCc3ccncc3)CC2)c1)c1cccc(C(F)(F)F)c1	96%
Cc1[nH]cnc1-c1cccc(NC(=O)c2cc3ccccc3s2)c1	99%
COc1ccc(NC(=O)c2cc(NC(=O)C3(N)CC3)c(=O)n(Cc3ccc(C(N)=O)cc3)c2)cc1.O=C(O)C(F)(F)F	95%
Cc1ccc(NC(=O)c2ccc3ncccc3c2)cc1OC1CCN(Cc2ccco2)C1.O=C(O)C(F)(F)F (stereo not given)	86%
CO/C(=C\C=C\c1cc2cc(Cl)c(Cl)cc2[nH]1)C(=O)NCCCN(C)CCN(C)c1ccccc1	96%
COc1ccccc1Cn1ccnc1SCC(=O)Nc1cccc(C(F)(F)F)c1	86%
N#Cc1ccc2c(c1)CCN(CCCn1c(-c3ccc4ccccc4c3)nc3ccncc31)CC2	100%
O=c1cc(NCCCNCc2cccc(C(F)(F)F)c2Cl)[nH]c2ccccc12	94%
CNCCCNCc1ccc(-c2ccc(F)c(Cl)c2)o1.Cl	100%
CCCCCN1CCCN(Cc2cccc(NC(=O)c3cc4ccccc4s3)c2)CC1.O=C(O)C(F)(F)F	99%
CCOc1ccc2nc3cc(NC(=O)c4ccco4)ccc3c(N)c2c1	100%
COc1cc(C(=O)N2C(c3nccs3)C(C(=O)N(OC)C(C)c3ccccc3)CC2(CC(C)C)C(=O)OC(C)(C)C)ccc1C(C)(C)C (stereo not given)	92%
O=C(Nc1cccc(CN2CCCN(Cc3ccsc3)CC2)c1)c1ccc(-c2ccccc2)cc1.O=C(O)C(F)(F)F	90%
CNC(=O)Cc1ccc(C(=O)Nc2cccc(-c3cccc(-c4nc5cccc(C)c5[nH]4)c3)c2)cc1	96%
O=C(O)C(F)(F)F.O=C(c1cccs1)N(Cc1cccc(-c2ccc(CNCCc3ccccc3)cc2)c1)C1CCN(Cc2ccccc2)CC1	95%
COc1ccc(O)cc1Cc1cnc2nc(N)nc(N)c2c1C	92%
CNS(=O)(=O)c1ccc(NC(=O)c2cc(-c3cccnc3)nc3ccc(Br)cc23)cc1	100%
CCOC(=O)NCCSC(C)(C)[C@H](NC(=O)[C@H](Cc1cc2ccccc2s1)[C@H](CC)N(O)C=O)C(=O)Nc1nccs1	98%

SMILES	Inhibition
COc1ccc(CNC2CCN(C)CC2)cc1-c1ccc(S(=O)(=O)NC2CCC2)c(F)c1.O=C(O)C(F)(F)F	100%
Cc1[nH]c(C)c(-c2ccc(Br)cc2)c(=O)c1Cl	94%
CCNc1cc(C(=O)N[C@@H](Cc2ccccc2)[C@H](O)CNC2CCC(F)(F)CC2)c(F)c(N2CCCCS2(=O)=O)c1.O=CO	100%
Oc1ccc2ccccc2c1C=NNc1nc(=Nc2ccccc2)[nH]c(=Nc2ccccc2)[nH]1	99%
Cc1ccc(NS(=O)(=O)c2ccc(C(C)N3CCC(N4CCCCC4)CC3)cc2)cc1C (stereo not given)	97%
CS(=O)(=O)c1ccc(-c2cnc(N)c(-c3cccc(CO)c3)c2)cc1	98%
CCN(CC1CCN(CC2(O)CCOCC2)CC1)c1cc(C)nc(Nc2ccc(Cl)cc2)n1	100%
CCCCCc1cc(OC(=O)CCCN(CC)CC)c2c(c1)OC(C)(C)C=C2C1=CCN(Cc2ccc3ccccc3c2)CC1	100%
CC(=O)Nc1ccc(C(=O)Nc2cccc(-c3ccc(-c4nc5cc(F)ccc5[nH]4)s3)c2)cn1	100%
Cc1cc(C=C2SC(=Nc3ccccc3)N(C3CCCC3)C2=O)c(C)n1-c1ccc(Cl)cc1	100%
CCN(CC)CCN(Cc1ccc(-c2ccc(C(F)(F)F)cc2)cc1)C(=O)Cn1c(CCc2ccccc2F)nc(=O)c2ccccc21.O=C(O)C(O)C(O)C(=O)O	95%
O=C(Nc1ccc(Cn2ncc(N3CCCNCC3)c(Cl)c2=O)cc1)Nc1ccc(OCc2ccccc2)cc1.O=C(O)C(F)(F)F	90%
Cl.Clc1cnc2ccc3c(c2c1CCN1CCC(NCc2cc4c(cn2)OCCO4)CC1)OCCO3	92%
CCC[C@@H]([C@@H](CC1CCCCC1)C(=O)N[C@H](C(=O)Nc1nccs1)[C@H](C)O)N(O)C=O	99%
Cl.O=C(NC1CCC(CCN2Cc3ccc(Br)cc3C2)CC1)c1cccc(-c2cccnc2)c1 (stereo not given)	99%
Cc1cccc2nc(-c3ccc(-c4cccc(CNCCCNS(C)(=O)=O)c4)cc3)[nH]c12.O=C(O)C(F)(F)F	99%
CCCCCN1CCC(NS(=O)(=O)c2cccc(C(=O)Nc3ccc(C(F)(F)F)cc3)c2)C1.O=C(O)C(F)(F)F (stereo not given)	95%
Br.Oc1ccc(CNCCCCCCNCCc2ccc(Cl)cc2)cc1O	94%
Cn1ccc2c3c(N)nc(N)nc3ccc21	91%
O=C(Nc1cc(C(F)(F)F)cc(C(F)(F)F)c1)c1cc(C(F)(F)F)cc(C(F)(F)F)c1	100%
